Laboratory results published in PubChem BioAssay.

Test: binders of probe aFGF2 on microarray, primary screen, stem cell growth factor project, biochemical, small-molecule microarray, fluorescence 635/667 (AID 1067);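 also: measures binding of biotinylated aFGF2 protein to printed compounds on slides; z-score merges feature fluorescence and signal-to-noise across triplicate slides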
Conditions: higher = more signal
In the case of `O=C1OCCC=C[C@H]2OC34C=CCN(Cc5ccccc5)C(=O)[C@H]3N(CCCCCCO)C(=O)[C@@H]4C12` (stereo partly drawn), the composite z-score is reported as -0.196. Compound `CN(C)CCCCNC(=O)[C@H]1C[C@H]2C(=O)N[C@@H](Cc3ccccc3)C(=O)N2[C@H]1c1ccc(O)cc1` has a composite z-score of -0.0805. Work on `COCCOC(=O)N1C(=O)[C@@]2(c3cc(C#CCC(C(=O)OC)C(=O)OC)ccc31)[C@H](c1ccccc1OCCO)N1[C@H](c3ccccc3)[C@H](c3ccccc3)OC(=O)[C@H]1[C@@H]2C(=O)N1CCc2cc(OC)c(OC)cc2C1` yielded a composite z-score of -0.126. Work on `COC(=O)[C@@]1(Cc2ccccc2)[C@H]2c3cc(C(=O)N(C)C)n(Cc4c(-c5ccccc5)noc4C)c3C[C@H]2CN1C(=O)c1ccccc1` yielded a composite z-score of 0.308. Work on `O=C1C[C@@](C(=O)NC2CC2)(c2ccc([N+](=O)[O-])cc2)[C@@H](c2ccc(CO)cc2)N1CC12CC3CC(CC(C3)C1)C2` yielded a composite z-score of -0.0111. Compound `COCCOC(=O)N1C(=O)[C@@]2(c3cc(C#CC4=CCCCC4)ccc31)[C@H](C(=O)NC[C@H](O)c1ccccc1)[C@H]1C(=O)O[C@H](c3ccccc3)[C@H](c3ccccc3)N1[C@@H]2c1ccc(O)cc1` has a composite z-score of -0.105. In the case of `CC(C)NC(=O)[C@@]1(Cc2ccccc2I)c2ccccc2C(=O)N(Cc2ccccc2)[C@H]1c1ccc(CO)cc1`, the composite z-score is reported as -0.017. With `O=C1N(CCS(=O)(=O)c2ccccc2)c2ccccc2C[C@@]12COC(c1ccc(OCCCO)cc1)=N2` the composite z-score was 0.0887. `CC(C)(C)N1CC=CC23O[C@@H]4C=CCOC(=O)[C@@H]4[C@H]2C(=O)N(CCCCCO)[C@@H]3C1=O` (stereo partly drawn) showed a composite z-score of -0.159. For `COCCOC(=O)N1C(=O)[C@@]2(c3cc(C#CCNC(N)=O)ccc31)[C@H](C(=O)N1CCN(c3ncccn3)CC1)[C@H]1C(=O)O[C@H](c3ccccc3)[C@H](c3ccccc3)N1[C@@H]2c1ccccc1OCCO`, the composite z-score was 0.0811. With `COCCOC(=O)N1C(=O)[C@@]2(c3ccccc31)[C@H](c1ccc(O)cc1)N1[C@H](c3ccccc3)[C@H](c3ccccc3)OC(=O)[C@H]1[C@@H]2C(=O)N1CCc2cc(OC)c(OC)cc2C1` the composite z-score was 0.0631. Work on `CCCN1C(=O)[C@]2(COC(c3ccc(OCCCO)cc3)=N2)Cc2ccccc21` yielded a composite z-score of 0.0092. Work on `NC(=O)NCC#Cc1ccc2c(c1)[C@]1(C(=O)N2)[C@H](C(=O)NC[C@H](O)c2ccccc2)[C@H]2C(=O)O[C@H](c3ccccc3)[C@H](c3ccccc3)N2[C@@H]1c1ccc(O)cc1` yielded a composite z-score of 0.337. In the case of `CC(C)N1C(=O)c2ccccc2[C@@H](C(=O)NCCCN(C)C)[C@@H]1c1ccc(CO)cc1`, the composite z-score is reported as -0.0502. For `CC(C)=CCCC(C)=CC(O)C1C=CC2C(=O)N(c3ccccc3)C(=O)C2N1Nc1ccccc1` (stereo not drawn), the composite z-score was 0.155. In the case of `CN(C)CCCCCCNC(=O)[C@H]1C[C@H]2C(=O)N[C@@H](CCCCN)C(=O)N2[C@H]1c1ccc(O)cc1`, the composite z-score is reported as 0.762. Compound `O=C1O[C@H](c2ccccc2)[C@H](c2ccccc2)N2[C@H]1[C@@H](C(=O)N1CCN(c3ncccn3)CC1)[C@]1(C(=O)Nc3ccccc31)[C@H]2c1ccc(OCCO)cc1` has a composite z-score of -0.106. With `COc1cc2c(cc1O)C(C)N(Cc1cccc(OC(F)(F)F)c1)CC2` (stereo not drawn) the composite z-score was 0.139. With `[N-]=[N+]=NCc1ccccc1C[C@@]1(C(=O)N2CCOCC2)N=C(c2ccc(OCCCO)cc2)O[C@@H]1c1ccccc1CN=[N+]=[N-]` the composite z-score was 0.266. Compound `N[C@@H](Cc1ccccc1)Cn1cc(-c2ccccc2)nn1` has a composite z-score of -0.0613. `CC(=CC1CCCCC1)[C@@H](NC(=O)c1ccc(C(F)(F)F)cc1)c1ccc(-c2ccccc2)cc1` showed a composite z-score of 0.0083. With `CCOC(=O)C[C@H]1[C@H](OC(=O)c2ccccc2-c2ccccc2)[C@@H](NC(=O)c2ccc3ccccc3c2)c2cc(OCCCO)ccc2N1C(=O)c1ccc2ccccc2n1` the composite z-score was -0.08. For `CC(c1ccccc1)C(O)C1C=CC2C(=O)NC(=O)C2N1Nc1ccccn1` (stereo not drawn), the composite z-score was -0.044.

Test: binders of probe aFGF10 on microarray, primary screen, stem cell growth factor project, biochemical, small-molecule microarray, fluorescence 635/667 (AID 1071);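 also: score merges 667 nm spot intensity and signal to noise from triplicate slides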
Conditions: higher = more signal
With `COCCOC(=O)N1C(=O)[C@@]2(c3cc(C#Cc4ccc(OC)cc4)ccc31)[C@H](C(=O)N1CCN(c3ncccn3)CC1)[C@H]1C(=O)O[C@H](c3ccccc3)[C@H](c3ccccc3)N1[C@@H]2c1ccc(O)cc1` the composite z-score was 0.464. Work on `COC(=O)C(CC#Cc1ccc2c(c1)[C@]1(C(=O)N2)[C@H](C(=O)NC[C@H](O)c2ccccc2)[C@H]2C(=O)O[C@H](c3ccccc3)[C@H](c3ccccc3)N2[C@@H]1c1ccc(OCCO)cc1)C(=O)OC` yielded a composite z-score of 0.641. With `O=C1C2C=CC(C(O)c3ccc(-c4ccccc4)s3)N(n3cnnc3)C2C(=O)N1Cc1ccccc1` (stereo not drawn) the composite z-score was -0.0152. `O=c1cccc(C=Cc2ccccc2)o1` showed a composite z-score of -0.0239. With `C=C(C(=O)CC[C@H](OC(C)=O)c1ccc(OCCO)cc1)C(C)C` the composite z-score was 0.991. Compound `CCCC[C@H]1OB(O)C[C@H]2C1=C(C)C[C@H]1C(=O)N(Cc3ccccc3)C(=O)[C@H]12` has a composite z-score of 0.951. With `CCCCC(CC)C(O)C1C=CC2C(=O)N(c3ccccc3)C(=O)C2N1Nc1ccccc1` (stereo not drawn) the composite z-score was 0.698. For `O=C(OCCF)C1=CCC(c2cccc(Cl)c2)O1` (stereo not drawn), the composite z-score was 0.193. `COCC1=C2[C@@H](CCc3ccccc3)OB(O)C[C@@H]2[C@@H]2C(=O)N(Cc3ccccc3)C(=O)[C@@H]2C1` gave a composite z-score of 0.135. `CC(C)C[C@@H]1NC(=O)[C@H]2C[C@@H](C(=O)NCCCCCNC(=O)CS)[C@@H](c3cccc(OCCO)c3)N2C1=O` gave a composite z-score of 0.387. `COc1ccc(CCN2C(=O)[C@@]3(Cc4ccccc42)c2ccccc2C(=O)N(Cc2ccccc2Cl)[C@H]3c2ccc(CO)cc2)cc1` showed a composite z-score of -0.249. `CCCCCN1CC=CC23O[C@@H]4C=CCOC(=O)[C@@H]4[C@H]2C(=O)N(CCCO)[C@@H]3C1=O` (stereo partly drawn) gave a composite z-score of -0.549. Compound `O=C1OCCC=C[C@H]2OC34C=CCN(Cc5ccccc5)C(=O)[C@H]3N(CCCCCCO)C(=O)[C@@H]4C12` (stereo partly drawn) has a composite z-score of -0.384. `CN(C)CCCCNC(=O)[C@H]1C[C@H]2C(=O)N[C@@H](Cc3ccccc3)C(=O)N2[C@H]1c1ccc(O)cc1` showed a composite z-score of 0.934. In the case of `COCCOC(=O)N1C(=O)[C@@]2(c3cc(C#CCC(C(=O)OC)C(=O)OC)ccc31)[C@H](c1ccccc1OCCO)N1[C@H](c3ccccc3)[C@H](c3ccccc3)OC(=O)[C@H]1[C@@H]2C(=O)N1CCc2cc(OC)c(OC)cc2C1`, the composite z-score is reported as 0.319. For `COC(=O)[C@@]1(Cc2ccccc2)[C@H]2c3cc(C(=O)N(C)C)n(Cc4c(-c5ccccc5)noc4C)c3C[C@H]2CN1C(=O)c1ccccc1`, the composite z-score was 0.346. Compound `O=C1C[C@@](C(=O)NC2CC2)(c2ccc([N+](=O)[O-])cc2)[C@@H](c2ccc(CO)cc2)N1CC12CC3CC(CC(C3)C1)C2` has a composite z-score of 0.214. Compound `COCCOC(=O)N1C(=O)[C@@]2(c3cc(C#CC4=CCCCC4)ccc31)[C@H](C(=O)NC[C@H](O)c1ccccc1)[C@H]1C(=O)O[C@H](c3ccccc3)[C@H](c3ccccc3)N1[C@@H]2c1ccc(O)cc1` has a composite z-score of 0.797. For `CC(C)NC(=O)[C@@]1(Cc2ccccc2I)c2ccccc2C(=O)N(Cc2ccccc2)[C@H]1c1ccc(CO)cc1`, the composite z-score was 0.554. Compound `O=C1N(CCS(=O)(=O)c2ccccc2)c2ccccc2C[C@@]12COC(c1ccc(OCCCO)cc1)=N2` has a composite z-score of 0.322. For `CC(C)(C)N1CC=CC23O[C@@H]4C=CCOC(=O)[C@@H]4[C@H]2C(=O)N(CCCCCO)[C@@H]3C1=O` (stereo partly drawn), the composite z-score was -0.335. Compound `COCCOC(=O)N1C(=O)[C@@]2(c3cc(C#CCNC(N)=O)ccc31)[C@H](C(=O)N1CCN(c3ncccn3)CC1)[C@H]1C(=O)O[C@H](c3ccccc3)[C@H](c3ccccc3)N1[C@@H]2c1ccccc1OCCO` has a composite z-score of 0.947. `COCCOC(=O)N1C(=O)[C@@]2(c3ccccc31)[C@H](c1ccc(O)cc1)N1[C@H](c3ccccc3)[C@H](c3ccccc3)OC(=O)[C@H]1[C@@H]2C(=O)N1CCc2cc(OC)c(OC)cc2C1` gave a composite z-score of 0.691. Compound `CCCN1C(=O)[C@]2(COC(c3ccc(OCCCO)cc3)=N2)Cc2ccccc21` has a composite z-score of 0.251. `NC(=O)NCC#Cc1ccc2c(c1)[C@]1(C(=O)N2)[C@H](C(=O)NC[C@H](O)c2ccccc2)[C@H]2C(=O)O[C@H](c3ccccc3)[C@H](c3ccccc3)N2[C@@H]1c1ccc(O)cc1` showed a composite z-score of 0.896. Work on `CC(C)N1C(=O)c2ccccc2[C@@H](C(=O)NCCCN(C)C)[C@@H]1c1ccc(CO)cc1` yielded a composite z-score of -0.086. With `CC(C)=CCCC(C)=CC(O)C1C=CC2C(=O)N(c3ccccc3)C(=O)C2N1Nc1ccccc1` (stereo not drawn) the composite z-score was 1.16. `CN(C)CCCCCCNC(=O)[C@H]1C[C@H]2C(=O)N[C@@H](CCCCN)C(=O)N2[C@H]1c1ccc(O)cc1` gave a composite z-score of 1.14. Compound `O=C1O[C@H](c2ccccc2)[C@H](c2ccccc2)N2[C@H]1[C@@H](C(=O)N1CCN(c3ncccn3)CC1)[C@]1(C(=O)Nc3ccccc31)[C@H]2c1ccc(OCCO)cc1` has a composite z-score of 0.309. `COc1cc2c(cc1O)C(C)N(Cc1cccc(OC(F)(F)F)c1)CC2` (stereo not drawn) gave a composite z-score of 0.953. With `[N-]=[N+]=NCc1ccccc1C[C@@]1(C(=O)N2CCOCC2)N=C(c2ccc(OCCCO)cc2)O[C@@H]1c1ccccc1CN=[N+]=[N-]` the composite z-score was 1.01. In the case of `N[C@@H](Cc1ccccc1)Cn1cc(-c2ccccc2)nn1`, the composite z-score is reported as -0.161. For `CC(=CC1CCCCC1)[C@@H](NC(=O)c1ccc(C(F)(F)F)cc1)c1ccc(-c2ccccc2)cc1`, the composite z-score was -0.0821. `CCOC(=O)C[C@H]1[C@H](OC(=O)c2ccccc2-c2ccccc2)[C@@H](NC(=O)c2ccc3ccccc3c2)c2cc(OCCCO)ccc2N1C(=O)c1ccc2ccccc2n1` gave a composite z-score of 0.443. For `CC(c1ccccc1)C(O)C1C=CC2C(=O)NC(=O)C2N1Nc1ccccn1` (stereo not drawn), the composite z-score was 0.306.
